Most compounds without a hit are left out; they make up all but 21% or so of the library.
Shiga inhibitor = blocks Shiga toxin action in Vero cells; Vero cells, Shiga toxin protein synthesis inhibition reporter; inhibition, % at 38.7 µM; 290,000 compounds, 9.2% hits; AID 2315; in the data active = inhibition mostly above about 28%, no sharp cut-off; inactive = mostly below about 43%; note: 0% is about no effect
Pf growth 48h = P. falciparum growth inhibition at 48 hours (one generation); P. falciparum luciferase growth in erythrocytes, 48 h; Potency, µM (series often up to 28.7 µM), for inactives: at the top dose activity change, negative = inhibition, hits mostly inhibitors; 310,000 compounds, 5.9% hits; note: potency is the fitted concentration of half-maximal effect; % is set by controls: 0 for no effect and ±100 for the full control effect
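Luminescence readout; reporter = integrated firefly luciferase in P. falciparum. RBC culture at 2% hematocrit, 0.1% parasitemia final, 37 C/5% CO2; decreased signal taken as growth inhibition.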
Pf growth 96h = P. falciparum growth inhibition at 96 hour, primary screen for plastid delayed-death inhibitors; Potency, µM (doses to about 28.7 µM), without a hit: at the top dose activity change, negative = inhibition, most hits filed as inhibitors; P. falciparum luciferase reporter growth, 96 h; 320,000 compounds, 6.9% hits; note: potency is the fitted concentration of half-maximal effect; % is set by controls: 0 for no effect and ±100 for the full control effect
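96 h incubation, 37 C, 5% CO2, of luciferase-reporter P. falciparum-infected RBCs (2% hematocrit, 0.05% parasitemia final) with test compounds; endpoint luminescence.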
Cycloheximide cs = affects cycloheximide protein synthesis inhibition readout, counter-screen | cell reporter, cycloheximide protein synthesis inhibition counterscreen | max response, % | 300,000 compounds, 12% hits; in the data active = max response mostly above about 13%, no sharp cut-off; inactive = mostly below about 14%; note: read at 38.3 µM for the half of the compounds with a filed dose; 0% is about no effect
NS1 inh = influenza NS1 inhibition. Potency, µM (doses to about 46.1 µM), for the others: top-dose activity, positive = more growth. 270,000 compounds, 0.4% hits. AID 2326; calls by dose curve; note: potency is the fitted concentration of half-maximal effect; actives are rising curves; nearly all actives have a fitted effect of over 50% in size
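OD600 was taken as the measure of yeast growth restored by compound in an NS1-expressing S. cerevisiae strain. Cells had been washed out of glucose medium and diluted 1:100 into galactose -URA medium, pH 6.0.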
Numbers without * were called inactive; ? = inconclusive; / = not tested or not shown. Unless noted, calls come from the whole dose curve; as a rule, active = well fitted inhibition curve with a large enough effect; inconclusive = small, poorly fitted or top-dose-only effect, or another doubt; inactive = no such curve, though single readings can be large or run the other way.

SMILES	Shiga inhibitor	Pf growth 48h	Pf growth 96h	Cycloheximide cs	NS1 inh
CCCn1c(C)nc2c(c1=O)c1nc3ccccc3nc1n2-c1ccc2c(c1)OCCO2	/	/	/	/	19%
O=C(NC1CCCC1)C(c1ccncc1)N(Cc1ccccc1)C(=O)c1ccc(-c2ccccc2)[nH]1 (configuration not stated)	27	?	?	13*	2%
CCSc1nc2sc3c(c2c(=O)n1-c1ccc(OC)cc1)CCN(C)C3	-13	?	?	-2	-3%
Cc1ccc(CNC(=O)c2ccc(S(=O)(=O)N3CCCCC3)cc2)cc1	/	?	-2%	/	/
CC(C)CCn1c(N)c(S(=O)(=O)c2cccs2)c2nc3ccccc3nc21	-3	?	?	-3	-45%
CCCn1c(=O)c2ccccc2n2c(SCc3c(C(=O)OCC)oc4ccccc34)nnc12	-22	?	-7%	-3	-2%
CC(C)OCCCNC(=O)c1c(N)n(CC2CCCO2)c2nc3ccccc3nc12 (configuration not stated)	-12	3.3µM*	?	4	-66%
CC(C)P(=O)(c1cccc(C(=O)O)c1)C(C)C	-10	17%	?	-4	10%
Cn1cccc1/C=N\NC(=O)Cc1ccc(Br)c2ccccc12	-15	-19%	-11%	13	/
Cc1cccc(-n2cc(CN3CCCN(C=O)CC3)c(-c3cccc(F)c3)n2)c1	52*	?	-25%	24*	3%
CCn1c(C)c(C(=O)NCCc2ccccc2)c2cc(OC)ccc21	19	-18%	-14%	18*	-2%
CCCCOC(=O)CCCN1C(=O)/C(=C2\SC(=S)N(CCCC(=O)OCCCC)C2=O)SC1=S	-4	-3%	11%	-2	-55%
O=C(NC1CC2CCCC(C1)N2Cc1ccccc1)c1ccc([N+](=O)[O-])cc1 (configuration not stated)	-23	0%	0.37µM*	-2	12%
CCOC(=O)c1c(CN2CCCCC2)n(C)c2cc(Br)c(O)c(CN(C)C)c12	13	/	12µM*	-2	-4%
CCN(CC)S(=O)(=O)c1ccc(N2CCOCC2)c(NC(=O)Cc2ccc(Cl)cc2)c1	-10	12µM*	12µM*	-1	-10%
O=C1NN(c2ccccc2)C(=O)/C1=C/c1coc2ccccc2c1=O	54*	91%	?	81*	-33%
CCc1ccc(-c2cc(N)n(-c3ccccc3)n2)cc1	154*	388%	425%	33*	/
CCOc1ccc(C(C)NC(=O)Cc2ccccc2)cc1OCC (configuration not stated)	-4	2.3µM*	2.1µM*	-3	-6%
O=C(NCC(c1ccco1)N1CCCC1)c1cccc(NS(=O)(=O)c2ccc(Br)cc2)c1 (configuration not stated)	/	?	-2%	/	/
Cc1cc(O)c(CN2CC=C(c3ccccc3)CC2)cc1C(C)C	-5	0.29µM*	0.26µM*	-2	-1%
O=C(CCCCC(=O)NCc1cccs1)NCc1cccs1	-1	7%	?	-1	4%
C=CCN1C(=O)C(=O)N(CC(=O)c2ccc3c(c2)CCCC3)C1=O	/	52%	46%	/	/
COc1ccc(S(=O)(=O)N2CCCCC2)cc1NC(=O)Cc1c[nH]c2ccccc12	-3	?	8.3µM*	3	?
O=c1cccc2n1CC1CC2CN(S(=O)(=O)c2cc(Cl)ccc2Cl)C1 (configuration not stated)	-6	?	-19%	-2	-3%
O=C(Nn1cnnc1)c1cc(-c2cccc(Br)c2)nc2ccccc12	17	87%	101%	10	11%
SMILES	Shiga inhibitor	Pf growth 48h	Pf growth 96h	Cycloheximide cs	NS1 inh
O=C(CSc1ncnc2ccccc12)c1cccs1	31	418%	233%	14	/
CCOc1ccc(-c2nnc(-c3cccs3)o2)cc1OCC	58*	44%	-17%	24*	-12%
COc1ccc(NC(=O)Nc2cccc3ccccc23)cc1S(N)(=O)=O	-9	-2%	44%	-3	7%
O=C(NC(=S)Nc1cc(C(F)(F)F)ccc1N1CCOCC1)c1ccco1	-6	?	?	-2	3%
COc1ccc(CNC(=O)c2cnn3c(C(F)F)cc(C)nc23)cc1OC	-3	-9%	?	-2	-1%
CCOC(=O)C1CCCN(C(=O)COC(=O)c2ccc(C#N)cc2)C1 (configuration not stated)	3	0%	35%	8	10%
COc1ccccc1NC(=O)C(=O)NCC(c1ccco1)N1CCc2ccccc2C1 (configuration not stated)	/	5.2µM*	?	/	/
COC(=O)C1=C(c2ccc(OC)c(OC)c2)C[C@@H]2CC[C@H]1N2C(=O)N1CCC(C)CC1	/	31%	?	/	/
CC1=C(C(=O)Nc2ccc(C)cc2C)C(c2ccc(C)o2)NC(=O)N1 (configuration not stated)	28	26%	/	-5	-1%
Cc1ccc(NC(=O)CNCc2ccccc2)c(Br)c1	157*	122%	?	16*	/
COc1ccc(Br)cc1-c1nc(CCl)cs1	-20	-8%	20%	-3	-9%
CCOc1ccc(C(C)NC(=O)c2cccnc2OCC)cc1OCC (configuration not stated)	38	?	?	11	/
COC(=O)C1=C(c2ccc(OC)c(OC)c2)C[C@@H]2CC[C@H]1N2C(=O)NCc1ccc(F)cc1	/	-53%	?	/	/
C[C@@]12C[C@H](O)C3[C@H](CCC4=CC(=O)CC[C@]43C)[C@H]1CC[C@@H]2c1csc(-c2ccccc2)n1 (some centres not stated)	/	/	/	/	-5%
CSCCC(NS(=O)(=O)c1ccc(C)cc1)C(=O)N1CCN(C(C)=O)CC1 (configuration not stated)	/	-2%	0%	/	/
CCNc1nc(C)nc2c1oc1ccccc12	-4	24%	0.66µM*	2	-34%
CCC(C)[C@H](NC(=O)c1cc2cc(Cl)ccc2n1C)C(=O)N1CCC[C@H]1C(=O)O (some centres not stated)	-6	18%	-4%	1	29%
COc1ccc2cc(C(=O)NCc3ccccc3)c(=Nc3ccc(C(=O)O)cc3)oc2c1	23	?	0.41µM*	13	/
O=C(CCc1ccccc1)Nc1nc2c(F)cc(F)cc2s1	113*	39%	45%	45*	-10%
COc1ccc(F)c(CN2CCN(CCc3ccccc3)C(CCO)C2)c1 (configuration not stated)	/	-23%	3.7µM*	-1	10%
COc1cc(C(O)P(=O)(OCC(C)C)c2ccc(N(C)C)cc2)cc(OC)c1OC (configuration not stated)	-3	-6%	-8%	-4	-2%
COc1cccc(-c2nnc(SCC(=O)Nc3cc(C)on3)o2)c1	54	0%	/	25*	-4%
CCCOCCc1nnc(N)s1	-11	4%	12%	4	3%
Cc1ccc(NC(=O)C2CC3CCC2C3)c(Br)c1 (configuration not stated)	83*	95%	12%	33*	-1%
CCn1c(SC(=O)NC2CCCCC2)nnc1-c1cccs1	-2	26%	-1%	10	-40%
O=C(CNc1cccc(S(=O)(=O)N2CCCC2)c1)Nc1cccc(F)c1	/	3.7µM*	10µM*	/	/
CSc1nc(N2CCN(C)CC2)c2ccccc2n1	-3	-10%	15µM*	-2	2%

Screening data deposited in PubChem BioAssay by National Center for Advancing Translational Sciences (NCATS).
